In PubChem BioAssay AID1159580 (chemical genetic matrix, 2015):
Where “and” joins values, the source holds several entries; their conditions need not be identical. Equal entries are not always repeated. Screen size: about 5,500 compounds; about 2,000 (36%) were called active. About 18% were inconclusive and are not listed. Cut-off read from the data, not from the text of the source: active = normalized growth mostly below about 0.91 (no sharp cut-off); inconclusive = no clear call, values can overlap the other calls; inactive = mostly above about 0.92. Some of the results follow.

Test: chemical genetic growth profiling, strain panel (AID 1159580);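 note: tested at 20 µM; growth read once vehicle control cultures reached saturation at 30 °C; 1 = growth at the plate median or of vehicle wells; lower values mean less growth of the strain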
Conditions: S. cerevisiae deletion strains, growth OD

Measured: normalized growth

CCCCCC(C)N (stereo unspecified)
inactive: locus YAL013W, strain DEP1, active compounds read low 1.01 | locus YAL021C, strain ccr4, active compounds read low 1.02 | locus YAL026C, strain drs2, active compounds read low 1.02 | locus YAL030W, strain snc1, active compounds read low 1.02 | locus YBL061C, strain skt5, active compounds read low 1.03 | locus YBR009C, strain hhf1, active compounds read low 1.03 | locus YBR021W, strain FUR4, active compounds read low 1.01 | locus YBR023C, strain chs3, active compounds read low 1.05 | locus YBR171W, strain sec66, active compounds read low 1.04 | locus YBR229C, strain ROT2, active compounds read low 1.01 | locus YBR231C, strain swc5, active compounds read low 1.04 | locus YBR279W, strain paf1, active compounds read low 1.02 | locus YCL011C, strain gbp2, active compounds read low 1.02 | locus YCL016C, strain dcc1, active compounds read low 1.03 | locus YCL029C, strain bik1, active compounds read low 0.994 | locus YCL061C, strain MRC1, active compounds read low 1.02 | locus YCL069W, strain vba3, active compounds read low 1.03 | locus YCR088W, strain abp1, active compounds read low 1.02 | locus YDL005C, strain med2, active compounds read low 1.04 | locus YDL035C, strain GPR1, active compounds read low 1.02 | locus YDL040C, strain nat1, active compounds read low 1.03 | locus YDL074C, strain BRE1, active compounds read low 1.02 | locus YDL101C, strain DUN1, active compounds read low 1 | locus YDL134C, strain PPH21, active compounds read low 1.02 | locus YDL185W, strain tfp1, active compounds read low 0.999 | locus YDL192W, strain arf1, active compounds read low 0.997 | locus YDR001C, strain nth1, active compounds read low 1.02 | locus YDR069C, strain doa4, active compounds read low 1.01 | locus YDR101C, strain arx1, active compounds read low 0.99 | locus YDR137W, strain rgp1, active compounds read low 1.08 | locus YDR150W, strain NUM1, active compounds read low 1.02 | locus YDR159W, strain sac3, active compounds read low 1.02 | locus YDR162C, strain NBP2, active compounds read low 1.01 | locus YDR195W, strain ref2 1.03 | locus YDR297W, strain sur2, active compounds read low 1.02 | locus YDR318W, strain mcm21, active compounds read low 0.994 | locus YDR334W, strain swr1, active compounds read low 1.02 | locus YDR335W, strain msn5, active compounds read low 1.03 | locus YDR388W, active compounds read low 0.993 | locus YDR392W, strain spt3, active compounds read low 0.996 | locus YDR502C, strain sam2, active compounds read low 0.993 | locus YEL003W, strain gim4, active compounds read low 1.02 | locus YEL037C, strain rad23, active compounds read low 1.02 | locus YEL061C, strain CIN8 (second series), active compounds read low 1.03 | locus YEL061C, strain CIN8, active compounds read low 1.01 | locus YER015W, strain faa2, active compounds read low 1.02 | locus YER016W, strain bim1, active compounds read low 1.02 | locus YER110C, active compounds read low 0.989 | locus YER111C, strain swi4, active compounds read low 1.03 | locus YER155C, strain BEM2 (second series), active compounds read low 1 | locus YER155C, strain BEM2, active compounds read low 1.02 | locus YER167W, strain BCK2, active compounds read low 1.01 | locus YFR010W, strain ubp6, active compounds read low 1.02 | locus YGL078C, strain dbp3, active compounds read low 0.995 | locus YGL086W, strain mad1, active compounds read low 1.01 | locus YGL167C, strain pmr1, active compounds read low 1.03 | locus YGL173C, strain kem1, active compounds read low 1.03 | locus YGL227W, strain vid30, active compounds read low 1.02 | locus YGL240W, strain doc1, active compounds read low 1.02 | locus YGL248W, strain PDE1, active compounds read low 1 | locus YGL253W, strain hxk2, active compounds read low 1.03 | locus YGR078C, strain PAC10, active compounds read low 0.908 | locus YGR135W, strain pre9, active compounds read low 0.996 | locus YGR229C, strain SMI1, active compounds read low 1.01 | locus YGR252W, strain gcn5, active compounds read low 1.05 | locus YHR027C, strain rpn1, active compounds read low 1.02 | locus YHR030C, strain SLT2, active compounds read low 1.02 and 1.01 | locus YHR079C, strain IRE1 (second series), active compounds read low 0.996 | locus YHR079C, strain IRE1, active compounds read low 0.99 | locus YHR094C, strain hxt1, active compounds read low 0.998 | locus YHR129C, strain ARP1, active compounds read low 1.01 | locus YHR142W, strain chs7, active compounds read low 1.04 | locus YHR200W, strain rpn10, active compounds read low 0.996 | locus YIL066C, strain RNR3, active compounds read low 1.02 | locus YIL073C, strain SPO22, active compounds read low 0.987 | locus YIL125W, strain kgd1, active compounds read low 1 | locus YIR030C, strain dcg1, active compounds read low 0.996 | locus YJL092W, strain hpr5, active compounds read low 1.02 | locus YJL095W, strain BCK1 (second series), active compounds read low 1.02 | locus YJL095W, strain BCK1, active compounds read low 0.999 and 1 | locus YJL115W, strain asf1, active compounds read low 1.02 | locus YJL129C, strain trk1, active compounds read low 1.05 | locus YJL134W, strain LCB3, active compounds read low 1 | locus YJL154C, strain vps35, active compounds read low 1.01 | locus YJL164C, strain tpk1, active compounds read low 1.02 | locus YJL166W, strain qcr8, active compounds read low 1.02 | locus YJL168C, strain set2, active compounds read low 0.991 | locus YJL187C, strain SWE1 (second series), active compounds read low 1.01 | locus YJL187C, strain SWE1, active compounds read low 1.02 | locus YJR043C, strain POL32, active compounds read low 0.998 | locus YJR066W, strain TOR1, active compounds read low 0.942
